According to PubChem BioAssay AID1159580 (chemical genetic matrix, 2015):
Where “and” joins values, the source holds several entries; their conditions need not be identical. Identical values can stand only once. The campaign covered roughly 5,500 compounds. About 2,000 (36%) were called active. Roughly 18% stayed inconclusive and do not appear here. Cut-off read from the data, not from the text of the source: active = normalized growth mostly below about 0.91 (no sharp cut-off); inconclusive = no clear call, values can overlap the other calls; inactive = mostly above about 0.92. The list shows a part of the results.

Experiment: chemical genetic growth profiling, strain panel (AID 1159580);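 note: tested at 20 µM; growth read once vehicle control cultures reached saturation at 30 °C; 1 = growth at the plate median or of vehicle wells; lower values mean less growth of the strain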
Conditions: S. cerevisiae deletion strains, growth OD

Measured: normalized growth

O=c1ccc2cc(O)c(O)cc2o1
inactive: locus YAL013W, strain DEP1, hits give low values 1.01 | locus YAL021C, strain ccr4, hits give low values 1.01 | locus YAL026C, strain drs2, hits give low values 0.992 | locus YAL030W, strain snc1, hits give low values 1.03 | locus YBL061C, strain skt5, hits give low values 1 | locus YBR009C, strain hhf1, hits give low values 1.03 | locus YBR021W, strain FUR4, hits give low values 0.974 | locus YBR023C, strain chs3, hits give low values 1 | locus YBR171W, strain sec66, hits give low values 1 | locus YBR229C, strain ROT2, hits give low values 1.01 | locus YBR231C, strain swc5, hits give low values 0.966 | locus YBR279W, strain paf1, hits give low values 1.01 | locus YCL011C, strain gbp2, hits give low values 1.03 | locus YCL016C, strain dcc1, hits give low values 1 | locus YCL029C, strain bik1, hits give low values 0.989 | locus YCL061C, strain MRC1, hits give low values 1 | locus YCL069W, strain vba3, hits give low values 0.999 | locus YCR088W, strain abp1, hits give low values 1.01 | locus YDL005C, strain med2, hits give low values 1.02 | locus YDL035C, strain GPR1, hits give low values 0.999 | locus YDL040C, strain nat1, hits give low values 1.02 | locus YDL074C, strain BRE1, hits give low values 1 | locus YDL101C, strain DUN1, hits give low values 1.01 | locus YDL185W, strain tfp1, hits give low values 0.987 | locus YDL192W, strain arf1, hits give low values 0.991 | locus YDR001C, strain nth1, hits give low values 0.994 | locus YDR069C, strain doa4, hits give low values 1.03 | locus YDR101C, strain arx1, hits give low values 0.98 | locus YDR137W, strain rgp1, hits give low values 0.913 | locus YDR159W, strain sac3, hits give low values 0.968 | locus YDR162C, strain NBP2, hits give low values 1.01 | locus YDR195W, strain ref2 1.01 | locus YDR297W, strain sur2, hits give low values 1.01 | locus YDR318W, strain mcm21, hits give low values 0.996 | locus YDR334W, strain swr1, hits give low values 1 | locus YDR335W, strain msn5, hits give low values 0.99 | locus YDR388W, hits give low values 0.996 | locus YDR392W, strain spt3, hits give low values 1.01 | locus YDR502C, strain sam2, hits give low values 0.997 | locus YEL003W, strain gim4, hits give low values 1.03 | locus YEL037C, strain rad23, hits give low values 1 | locus YEL061C, strain CIN8 (second series), hits give low values 0.997 | locus YEL061C, strain CIN8, hits give low values 1.01 | locus YER015W, strain faa2, hits give low values 0.993 | locus YER016W, strain bim1, hits give low values 0.975 | locus YER110C, hits give low values 0.991 | locus YER111C, strain swi4, hits give low values 0.99 | locus YER155C, strain BEM2 (second series), hits give low values 1.1 | locus YER155C, strain BEM2, hits give low values 1 | locus YER167W, strain BCK2, hits give low values 1.01 | locus YFR010W, strain ubp6, hits give low values 1 | locus YGL078C, strain dbp3, hits give low values 0.984 | locus YGL086W, strain mad1, hits give low values 0.987 | locus YGL167C, strain pmr1, hits give low values 0.998 | locus YGL173C, strain kem1, hits give low values 0.975 | locus YGL227W, strain vid30, hits give low values 0.999 | locus YGL240W, strain doc1, hits give low values 1.05 | locus YGL248W, strain PDE1, hits give low values 1.01 | locus YGL253W, strain hxk2, hits give low values 0.984 | locus YGR078C, strain PAC10, hits give low values 1.01 | locus YGR135W, strain pre9, hits give low values 0.987 | locus YGR252W, strain gcn5, hits give low values 0.942 | locus YHR013C, strain ard1, hits give low values 1.01 | locus YHR027C, strain rpn1, hits give low values 0.973 | locus YHR030C, strain SLT2, hits give low values 1.01 and 0.971 | locus YHR079C, strain IRE1 (second series), hits give low values 0.99 | locus YHR079C, strain IRE1, hits give low values 0.976 | locus YHR094C, strain hxt1, hits give low values 0.996 | locus YHR129C, strain ARP1, hits give low values 1.01 | locus YHR142W, strain chs7, hits give low values 0.979 | locus YHR200W, strain rpn10, hits give low values 0.99 | locus YIL066C, strain RNR3, hits give low values 1.01 | locus YIL073C, strain SPO22, hits give low values 0.976 | locus YIL125W, strain kgd1, hits give low values 0.984 | locus YIR030C, strain dcg1, hits give low values 0.996 | locus YJL092W, strain hpr5, hits give low values 1.01 | locus YJL095W, strain BCK1 (second series), hits give low values 1.02 | locus YJL095W, strain BCK1, hits give low values 1.02 and 0.993 | locus YJL115W, strain asf1, hits give low values 1.01 | locus YJL129C, strain trk1, hits give low values 0.973 | locus YJL134W, strain LCB3, hits give low values 1.02 | locus YJL154C, strain vps35, hits give low values 1.01 | locus YJL164C, strain tpk1, hits give low values 1.02 | locus YJL166W, strain qcr8, hits give low values 1.02 | locus YJL168C, strain set2, hits give low values 0.985 | locus YJL187C, strain SWE1 (second series), hits give low values 1.02 | locus YJR043C, strain POL32, hits give low values 1.02 | locus YJR066W, strain TOR1, hits give low values 0.978 | locus YKL009W, strain mrt4, hits give low values 1.01 | locus YKL068W, hits give low values 1 | locus YKL085W, strain MDH1 (second series), hits give low values 1 | locus YKL085W, strain MDH1, hits give low values 1 | locus YKL160W, strain elf1, hits give low values 0.961 | locus YKL190W, strain CNB1, hits give low values 1.01 | locus YKR001C, strain vps1, hits give low values 0.953 | locus YKR026C, strain gcn3, hits give low values 0.997 | locus YKR091W, strain srl3, hits give low values 1 | locus YLL001W, strain dnm1, hits give low values 1.02 | locus YLL026W, hits give low values 0.999 | locus YLL041C, strain sdh2, hits give low values 0.995 | locus YLR027C, strain aat2, hits give low values 1 | locus YLR039C, strain RIC1, hits give low values 1 | locus YLR058C, strain SHM2, hits give low values 1.02 | locus YLR102C, strain apc9, hits give low values 0.987 | locus YLR113W, strain HOG1, hits give low values 0.957 | locus YLR221C, strain rsa3, hits give low values 1.02 | locus YLR258W, strain gsy2, hits give low values 0.994 | locus YLR262C, strain YPT6 (second series), hits give low values 1.05 | locus YLR262C, strain YPT6, hits give low values 1.01 | locus YLR268W, strain sec22, hits give low values 0.972 | locus YLR320W, strain mms22, hits give low values 1.04 | locus YLR330W, strain CHS5, hits give low values 1.02 | locus YLR342W, strain FKS1 (second series), hits give low values 0.965 | locus YLR342W, strain FKS1, hits give low values 1.02 | locus YLR357W, strain rsc2, hits give low values 0.994 | locus YLR370C, strain arc18, hits give low values 1.01 | locus YLR371W, strain rom2, hits give low values 0.982 | locus YLR384C, strain iki3, hits give low values 1 | locus YLR418C, strain cdc73, hits give low values 0.953 | locus YML016C, strain PPZ1, hits give low values 1.02 | locus YML032C, strain rad52, hits give low values 1 | locus YML120C, strain ndi1, hits give low values 1.01 | locus YML124C, strain tub3, hits give low values 0.996 | locus YMR058W, strain fet3, hits give low values 0.97 | locus YMR078C, strain ctf18, hits give low values 0.989 | locus YMR125W, strain sto1, hits give low values 1.02 | locus YMR129W, hits give low values 1 | locus YMR205C, strain PFK2, hits give low values 1.02 | locus YMR223W, strain ubp8, hits give low values 0.985 | locus YMR231W, strain pep5, hits give low values 1 | locus YMR263W, strain SAP30, hits give low values 1 | locus YMR307W, strain GAS1, hits give low values 0.983 | locus YNL067W, strain RPL9B, hits give low values 0.989 | locus YNL071W, strain lat1, hits give low values 1.01 | locus YNL183C, strain NPR1, hits give low values 0.921 | locus YNL209W, strain ssb2, hits give low values 1 | locus YNL233W, strain BNI4, hits give low values 1.01 | locus YNL248C, strain rpa49, hits give low values 1.03 | locus YNL250W, strain rad50, hits give low values 1.01 | locus YNL271C, strain bni1, hits give low values 0.99 | locus YNL298W, strain CLA4, hits give low values 0.994 | locus YNL307C, strain MCK1, hits give low values 0.984 | locus YNL322C, strain KRE1 (second series), hits give low values 1 | locus YNL322C, strain KRE1, hits give low values 1.01 | locus YNR049C, strain mso1, hits give low values 1.01 | locus YNR052C, strain pop2, hits give low values 0.983 | locus YOL006C, strain TOP1, hits give low values 1.01 | locus YOL012C, strain htz1 0.571 | locus YOL147C, strain pex11, hits give low values 0.997 | locus YOR001W, strain rrp6, hits give low values 1.03 | locus YOR061W, strain CKA2, hits give low values 1.02 | locus YOR069W, strain VPS5, hits give low values 1.01 | locus YOR070C, strain gyp1, hits give low values 1 | locus YOR080W, strain dia2, hits give low values 1 | locus YOR083W, strain WHI5, hits give low values 0.942 | locus YOR106W, strain vam3, hits give low values 0.913 | locus YOR136W, strain idh2, hits give low values 0.993 | locus YOR144C, strain elg1, hits give low values 0.983 | locus YOR184W, strain ser1, hits give low values 0.992 | locus YOR231W, strain MKK1, hits give low values 0.98 | locus YOR265W, strain rbl2, hits give low values 0.989 | locus YOR270C, strain vph1, hits give low values 1.06 | locus YOR290C, strain snf2, hits give low values 1 | locus YOR316C, strain cot1, hits give low values 0.998 | locus YPL051W, strain arl3, hits give low values 1 | locus YPL055C, strain LGE1, hits give low values 0.99 | locus YPL078C, strain atp4, hits give low values 0.986 | locus YPL106C, strain sse1, hits give low values 0.983 | locus YPL240C, strain hsp82, hits give low values 1 | locus YPL256C, strain CLN2, hits give low values 1 | locus YPR119W, strain clb2, hits give low values 0.994 | locus YPR141C, strain kar3, hits give low values 0.993 | locus YPR163C, strain tif3, hits give low values 1 | locus YPR167C, strain met16, hits give low values 0.993 | strain wtn01, hits give low values 0.979
